Measured values from PubChem BioAssay (Tox21).
Records with an inconclusive call do not appear. The source made the active and inactive calls. Calls follow the shape of the dose curve; as a rule, active = well fitted activation curve with a large enough effect in the signal ratio in the repeat runs (not every such curve was filed as active); inconclusive = weak or mixed curves, or effect the other way; inactive = flat fitted curve, though single readings scatter; the % refers to the signal ratio.

experiment: qHTS assay to identify small molecule agonists of the endoplasmic reticulum stress response signaling pathway (AID 1159516); conditions: ESRE-bla HeLa, ER stress beta-lactamase reporter, 5 h; series mostly up to 61 µM
Description: National Center for Advancing Translational Sciences [NCATS]
NIH Chemical Genomics Center [NCGC]
U.S. Environmental Protection Agency [EPA]
National Institutes of Environmental Health Sciences [NIEHS]
National Toxicology Program [NTP]
U.S. Food and Drug Administration [FDA]
Endoplasmic Reticulum (ER) plays an important role in cellular signaling, protein folding/maturation, stress response, lipid biosynthesis, calcium storage and release etc. Under stress conditions, proteins in ER misfold or unfold, and leading to the expression of ER stress responsive genes. ER stress has been associated with a variety of pathophysiological conditions such as cancer, inflammation, neurodegenerative diseases, diabetes, ischemic heart disease etc. To identify the compounds that induce ER stress response, an ER stress reporter cell line, CellSensor ESRE-bla HeLa (Life Technologies, Carlsbad, CA) containing a beta-lactamase reporter gene under control of the Endoplasmic reticulum Stress Response Element (ESRE) was used to screen Tox21 10K compound library.
Tox21 Assay Protocol Summary:
ESRE-bla HeLa cells were dispensed at 1,500 cells/6 uL of assay medium per well into black wall/clear-bottom 1536-well plates using a Multidrop Combi (ThermoFisher Scientific, Waltham, MA) dispenser. After the assay plates were incubated at 37 C and 5% CO2 for an overnight, 23 nL of compounds dissolved in DMSO, positive controls or DMSO only was transferred to the assay plate by a Pintool station (Kalypsys, San Diego, CA). The assay plates were incubated at 37 C and 5% CO2 for 5 hr. One uL of LiveBLAzer B/G FRET substrate (Life Technologies) was added using a Flying Reagent Dispenser (Aurora Discovery, San Diego, CA) and the plates were incubated at room temperature for 2 hr. Fluorescence intensity (405 nm excitation, 460 nm and 530 nm emissions) was measured using an Envision plate reader (PerkinElmer, Shelton, CT).

| Structure (SMILES) | outcome |
| --- | --- |
| OCC(CBr)(CBr)CBr | inactive |
| Cc1onc(-c2ccccc2)c1C(=O)Cl | inactive |
| CCOC(=O)COc1ccc2c(c1)CC(NCC(O)c1cccc(Cl)c1)CC2 (stereo not given) | inactive |
| CC(C)C(=O)OCC(C)(C)C(O)C(C)C (stereo not given) | inactive |
| OCc1c2ccccc2cc2ccccc12 | inactive |
| C=CCCCCCCCCO | inactive |
| CS(=O)(=O)c1ccc([C@@H](O)[C@@H](CF)NC(=O)C(Cl)Cl)cc1 | inactive |
| C[C@@H]1CN(c2c(F)c(F)c3c(=O)c(C(=O)O)cn(C4CC4)c3c2F)C[C@H](C)N1 | inactive |
| CCCCNCCCC | inactive |
| CN1CCN(C2=Nc3cc(F)ccc3Cc3ccccc32)CC1 | inactive |
| CCOC(=O)NCCC[Si](OCC)(OCC)OCC | inactive |
| CCCCCCn1c(=O)c2c(ncn2C)n(C)c1=O | inactive |
| O=C(O)C(=O)Cc1c[nH]c2ccccc12 | inactive |
| CC(=O)O[C@H]1CC[C@@]2(C)C(=CC[C@@H]3[C@@H]2CC[C@]2(C)C(C(C)=O)=CC[C@@H]32)C1 | inactive |
| C[C@@H]1CN(c2c(F)c(N)c3c(=O)c(C(=O)O)cn(C4CC4)c3c2F)C[C@H](C)N1 | inactive |
| CCN(CC)CC1CCCCN1CC(=O)N1c2ccccc2C(=O)Nc2cccnc21 (stereo not given) | inactive |
| Cc1cc(S(=O)(=O)O)c(N)cc1Cl | inactive |
| COC(=O)N[C@H](C(=O)N[C@@H](Cc1ccccc1)[C@@H](O)CN(Cc1ccc(-c2ccccn2)cc1)NC(=O)[C@@H](NC(=O)OC)C(C)(C)C)C(C)(C)C | inactive |
| Cc1cc2nc(N)sc2cc1C | inactive |
| C/C(=N\O)[C@@H](C)NCC(C)(C)CN[C@H](C)/C(C)=N/O | inactive |

| Structure (SMILES) | outcome |
| --- | --- |
| C=CC1CO1 (stereo not given) | inactive |
| CCOc1ccc(NS(=O)(=O)c2ccc(N)cc2)nn1 | inactive |
| CC(C)C1=CC2=CC[C@@H]3[C@](C)(CCC[C@@]3(C)C(=O)O)[C@H]2CC1 | inactive |
| CCCCCCOc1ccc(N)cc1 | inactive |
| COc1cc2c(cc1N)oc1ccccc12 | inactive |
| O=C(C(Cl)Cl)N1CCOC12CCCCC2 | inactive |
| C[C@@H](N)C(=O)O | inactive |
| CC(C)C(=O)OC/C=C/c1ccccc1 | inactive |
| Cc1ccsc1C(=CCCN1CCC[C@@H](C(=O)O)C1)c1sccc1C | inactive |
| CCC(=O)O[C@]1(C(=O)SCF)[C@H](C)C[C@H]2[C@@H]3C[C@H](F)C4=CC(=O)C=C[C@]4(C)[C@@]3(F)[C@@H](O)C[C@@]21C | inactive |
| CCc1nnc(NS(=O)(=O)c2ccc(N)cc2)s1 | inactive |
| Cc1c(C(=O)NCCO)[n+](=O)c2ccccc2n1[O-] | inactive |
| CC(C)c1ccccc1 | inactive |
| CN(C)C(=O)NC1(c2ccccc2)CCN(CCC[C@]2(c3ccc(Cl)c(Cl)c3)CCCN(C(=O)c3ccccc3)C2)CC1 | inactive |
| CCN(CC)CCOc1ccc(Cc2ccccc2)cc1 | inactive |
| O=C(Cl)c1cccc([N+](=O)[O-])c1 | inactive |
| CCCCNc1ccc(C(=O)OCCN(CC)CC)cc1 | inactive |
| c1ccc(CN(CC2=NCCN2)c2ccccc2)cc1 | inactive |
| COC(C)CCO (stereo not given) | inactive |
| O=[N+]([O-])c1nccn1CO[C@@H](CO)[C@H](O)CO | inactive |
